What all share (assay): NCI-60 one-dose screen, 48 h (100 = growth as untreated, 0 = no growth, -100 = all killed)
Holding throughout (conditions): 10 µM unless noted

Experiment [1] deals with DU-145 prostate.
In experiment [2] the test system is K-562 leukemia.
Experiment [3] has as its system MALME-3M melanoma.
Experiment [4] has as its system MDA-MB-231 breast.
Experiment [5] concerns RXF 393 renal.
For experiment [6], the system named is SF-268 CNS.
For experiment [7], the system named is SF-295 CNS.
The test system of experiment [8] is SF-539 CNS.
For experiment [9], the system named is UACC-257 melanoma.
Experiment [10] relates to M14 melanoma.

This is part of a sample that, as a whole, favours compounds with a hit. Of some 83,000 tested, about 20% had one in any assay.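 Each cell line was grown in a 96-well plate and treated with one concentration of compound for 48 hours. Values below 10 were considered active.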 A number with no mark means an inactive call. Calls of active or inactive are those of the source.

In the case of `CCCCCCCC/C=C\CCCCCCCCOc1cccc(CC(=O)NCC[N+](C)(C)C)c1`, the growth in experiment [1] is 94.4%; in [2] it was 85.5%; in experiment [3] it was 90.1%; in experiment [4], 87.3%; in experiment [5] it was 13.8%; in [6], 71.5%. Also, the growth was 87.1% in [7], 92.2% in [8], 103% in experiment [9] and 75.3% in [10].
Consider `COC(=O)c1c2c(c(C)[n+]([O-])c1C)C(=O)C=C(NCc1ccc(Cl)cc1)C2=O`, for which the growth in experiment [1] was -83.7% (active); in experiment [2], 1.55% (active); in experiment [3], -95% (active); in [4], -20.7% (active); in experiment [5], -31.7% (active); in experiment [6], 0.305% (active). Moreover, the growth was -59.7% (active) in experiment [7], -89.8% (active) in experiment [8], -84.7% (active) in [9] and -85.5% (active) in experiment [10].
Consider `O=C1C(Br)=C(c2ccccc2)C(=O)C(Br)=C1c1ccccc1`, for which the growth in experiment [1] was 105%; in experiment [2] it was 76.2%; in experiment [3], 114%; in experiment [4] it was 94.6%; in [5], 102%; in [6], 102%. For the same compound, the growth in experiment [7] is 97.9%; in [8], 98.6%; in [9] it was 96.2%; in [10], 104%.
On to `COc1cccc(C2C3=C(COC3=O)N(CCO)c3cc4c(cc32)CCC4)c1` (stereo not given), for which the growth in experiment [1] was -26.5% (active); in experiment [2], 15.8%; in [3], 57.3%; in experiment [4], -12% (active); in [5], -3.06% (active); in experiment [6], 22.6%. Besides, the growth in [7] was -27.5% (active); in experiment [8], -17.9% (active); in experiment [9], 31.5%; in [10] it was -13.7% (active).
With `O=C(O)CCN1CCN(c2cccc(Cl)c2)CC1`, the growth is 118% in [1]; 99.8% in experiment [2]; 107% in experiment [3]; 116% in experiment [4]; 105% in experiment [5]; 117% in [6]. Moreover, the growth in [7] is 87.4%; in experiment [8], 89.1%; in experiment [9], 94.6%; in experiment [10], 109%.
On to `CCOc1ccc(-c2cnnn2-c2nonc2-n2cccc2)cc1`, for which the growth in [1] was -9.36% (active); in [2] it was 5.54% (active); in experiment [3], 52.6%; in experiment [4], 4.16% (active); in [5] it was -30.1% (active); in [6], 50.7%. In addition, the growth in experiment [7] was 8.24% (active); in [8] it was -19.5% (active); in [9], 65%; in experiment [10], 9.7% (active).
`COc1ccc(/C=C2\CN(Cc3cn(CCCNc4ccnc5cc(Cl)ccc45)nn3)C/C(=C\c3ccc(OC)cc3)C2=O)cc1`: the growth is 40.2% in experiment [1]; 63.2% in experiment [2]; 98.4% in [3]; 52.6% in [4]; 27.7% in experiment [5]; 45.5% in [6]. The growth was 72.6% in [7], 78.1% in [8], 56% in [9] and 70.8% in experiment [10].
In the case of `Cc1ccccc1-n1nnc(C(=O)Nc2ccc(-c3ccccc3)cn2)c1C`, the growth is 54.3% [50 µM] in experiment [1]; 26.5% [50 µM] in experiment [2]; 39.6% [50 µM] in experiment [3]; 63.1% [50 µM] in experiment [4]; 74.7% [50 µM] in experiment [5]; 68.7% [50 µM] in experiment [6]. Further, the growth in experiment [7] is 38.9% [50 µM]; in [8], 72.3% [50 µM]; in experiment [9], 25.5% [50 µM]; in experiment [10], 41.8% [50 µM].
Take `COc1cc2nc(N3CCC[C@H](NC4=CC(=O)c5ccccc5C4=O)C3)nc(N)c2cc1OC`: the growth in [1] was -54.1% (active); in experiment [2], -48.4% (active); in experiment [3], -81.3% (active); in experiment [4], -86.8% (active); in experiment [5] it was -76.7% (active); in experiment [6], -52.3% (active). The growth in experiment [7] is -96.8% (active); in [8], -100% (active); in experiment [9], 97.7%; in experiment [10], 96.2%.
In the case of `Oc1cccc(Nc2nc(-c3ccccn3)cs2)c1`, the growth in [1] was 122%; in [2], 93.8%; in [3], 109%; in experiment [4], 98%; in experiment [5], 113%; in [6], 110%. For the same compound, the growth was 99.4% in [7], 98.3% in [8], 110% in experiment [9] and 111% in experiment [10].
Turning to `O=[N+]([O-])c1ccc(C=C2C(Cl)=C(Cl)C(Cl)=C2Cl)cc1`, the growth was 73% in experiment [1]; 7.31% (active) in [2]; 108% in [3]; 74.8% in [4]; 0.914% (active) in experiment [5]; 55.1% in experiment [6]. For the same compound, the growth in experiment [7] was 86.3%; in experiment [8], 75.8%; in [9] it was 67.7%; in experiment [10], 36.9%.
For `COc1ccc(/C=C(\C#N)c2cc3ccccc3n2C)cc1`, the growth in experiment [1] is 2.99% (active); in experiment [2], 7.26% (active); in experiment [3] it was 60.8%; in [4], 31%; in experiment [5], -6.28% (active); in [6], 47.5%. Moreover, the growth was 9.9% (active) in experiment [7], -15.9% (active) in experiment [8], 72.6% in experiment [9] and 6.61% (active) in [10].
For the compound `COc1ccc(C(=O)COc2cccc(/C=C3\CSc4ccc(C)cc4C3=O)c2)cc1`, the growth in [1] is 109%; in experiment [2], 29.3%; in [3], 98.2%; in [4], 79.4%; in experiment [5] it was 71.1%; in [6], 104%. Moreover, the growth in [7] was 102%; in experiment [8] it was 103%; in [9], 95.5%; in experiment [10], 93.8%.
As to `C=C(C)CCCC(C)CC#N` (stereo not given), the growth in [1] is 105%; in experiment [2], 105%; in experiment [3] it was 88%; in [4], 115%; in experiment [5], 105%; in experiment [6], 94.6%. The growth in [7] was 94.3%; in [8] it was 95.6%; in experiment [9], 104%; in experiment [10] it was 96.5%.
In the case of `Cc1cc(Cl)c2c(Cl)ccc(Cl)c2n1`, the growth in experiment [1] was 112%; in [2] it was 97.6%; in [3] it was 105%; in experiment [4], 119%; in experiment [5], 118%; in experiment [6], 99.1%. Besides, the growth was 96.9% in experiment [7], 97.5% in experiment [8], 102% in experiment [9] and 101% in [10].
Turning to `CCCCCCCC/C=C\CCCCCCCCOc1cccc(CC(=O)NCC[N+]2(C)CCOCC2)c1`, the growth was 93.6% in experiment [1]; 73.4% in experiment [2]; 93.3% in experiment [3]; 87.2% in [4]; 6.07% (active) in experiment [5]; 70.2% in [6]. Moreover, the growth was 89.1% in experiment [7], 96.2% in experiment [8], 93.6% in experiment [9] and 87% in [10].
Consider `Cc1ccc(C2SCC(=O)N2NC(=O)c2[nH]c3ccc(F)cc3c2-c2ccccc2)cc1` (stereo not given), for which the growth is 106% in experiment [1]; 75.8% in experiment [2]; 91.6% in experiment [3]; 86.4% in experiment [4]; 78.7% in [5]; 93.4% in [6]. For the same compound, the growth is 92.4% in [7], 97.6% in experiment [8], 86.9% in [9] and 109% in [10].
With `O=C(Nc1ccccc1)Oc1cccc2cccnc12`, the growth in experiment [1] is 92.9%; in [2], 44.9%; in experiment [3], 108%; in [4], 96.7%; in [5], 116%; in experiment [6], 87.6%. For the same compound, the growth is 83.9% in experiment [7], 95.5% in [8], 75.6% in experiment [9] and 57.6% in experiment [10].
Consider `CCOC(=O)n1cc(C2=C(c3cn(C)c4ccccc34)COC2=O)c2ccccc21`, for which the growth in experiment [1] was -14.3% (active); in experiment [2] it was 5.86% (active); in experiment [3], 37.2%; in [4], 25.5%; in [5] it was 19.6%; in experiment [6], 26%. The growth in experiment [7] is 1.58% (active); in experiment [8], -16.3% (active); in experiment [9] it was 55.1%; in [10], 20.1%.
In the case of `O=C(N/N=C/c1ccc2c(c1)OCO2)c1cnn2c1NC(c1ccccc1)C2` (stereo not given), the growth in [1] is 60.9%; in experiment [2] it was 29.8%; in [3] it was 55.1%; in [4], 53.2%; in [5], 6.73% (active); in experiment [6], 66%. Further, the growth is 47.3% in experiment [7], 59.1% in [8], 72.4% in experiment [9] and 42.7% in experiment [10].
Consider `Cc1ccc(-c2c3c(N)c4c(nc3nc3c2c(C)nn3-c2ccccc2)CCCC4)cc1`, for which the growth in experiment [1] is 105%; in experiment [2] it was 36.6%; in [3], 107%; in experiment [4], 97.1%; in [5] it was 97%; in [6], 108%. Besides, the growth in experiment [7] is 100%; in experiment [8], 103%; in [9] it was 92.2%; in experiment [10], 110%.
Consider `CC1(C)N=C(N)N=C(N)N1c1cccc(/C=C/C=C/c2cccc([N+](=O)[O-])c2)c1`, for which the growth is 73% in experiment [1]; 20.6% in experiment [2]; 66.3% in experiment [3]; 81.3% in experiment [4]; 90.4% in experiment [5]; 42.5% in experiment [6]. The growth in experiment [7] is 83.8%; in experiment [8], 15.9%; in [9] it was 41.4%; in [10], 74.5%.
Take `Cc1ccccc1-c1cc(-c2ccc(Br)s2)[nH]c(=O)c1C#N`: the growth is 110% in experiment [1]; 90.3% in experiment [2]; 88.9% in [3]; 100% in [4]; 106% in experiment [5]; 104% in experiment [6]. Besides, the growth in experiment [7] was 95.1%; in experiment [8], 112%; in experiment [9] it was 104%; in [10], 93.6%.
Turning to `c1ccc(-c2n(Cc3ccc4ccccc4n3)c3ccccc3[n+]2Cc2ccc3ccccc3n2)cc1`, the growth in experiment [1] is 17.5%; in [2], 2.99% (active); in experiment [3], -24.6% (active); in [4], -13.1% (active); in experiment [5], -4.06% (active); in experiment [6], 5.9% (active). Further, the growth in experiment [7] is -9.19% (active); in [8], 7.88% (active); in experiment [9] it was -2.75% (active); in experiment [10] it was -14.9% (active).
With `COc1cc(C2C3=C(COC3=O)N(CCO)c3cc4c(cc32)OCO4)cc(OC)c1O` (stereo not given), the growth in experiment [1] was 11.3%; in experiment [2], 27.9%; in experiment [3] it was 35.3%; in experiment [4], 54%; in experiment [5] it was 13.1%; in experiment [6], 51.1%. In addition, the growth in experiment [7] was 8.07% (active); in experiment [8], 12.7%; in experiment [9] it was 14.5%; in experiment [10] it was 9.86% (active).
As for `CCCCC1COc2cccc3c(SCC(=O)N(C)c4cccc5ccccc45)cc[n+]1c23` (stereo not given), the growth in experiment [1] was 105%; in experiment [2], 88.4%; in [3], 107%; in experiment [4], 110%; in experiment [5] it was 115%; in experiment [6] it was 112%. The growth is 96.5% in experiment [7], 96.7% in experiment [8], 101% in [9] and 82.8% in experiment [10].
Take `COc1c(O)c2c3c(c1OC)-c1ccccc1CC3N(S(=O)(=O)c1ccc(C)cc1)CC2` (stereo not given): the growth in experiment [1] is 36.5%; in experiment [2], 23%; in [3], 58.6%; in experiment [4], 52.7%; in experiment [5], 58.6%; in experiment [6], 55.1%. The growth in experiment [7] is 85.2%; in experiment [8] it was 41.2%; in [9], 54.7%; in experiment [10] it was 31.2%.

The record behind these values is PubChem BioAssay (NCI).
